Most compounds without a hit are left out; they make up all but 6.2% or so of the library.
NR3A LBD binder: binders of NR3A ligand-binding domain, primary screen, biophysical, differential scanning fluorimetry, uHTS; Glutamate receptor ionotropic, NMDA 3A (GRIN3A) ligand-binding domain; NR3A LBD differential scanning fluorimetry, Tm shift; 0% = protein alone, 100% = glycine-bound protein; Tm shift relative to glycine control, % at 25 µM; 2.5% of 340,000 active; AID 1259313, 2017;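 active = melting temperature shift of at least 10% of the positive control shift, at one fixed dose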
NTR1 ag: agonists of human NTR1, primary screen, imaging, U2OS cells, beta-arrestin-GFP, high content. Neurotensin receptor type 1 (Homo sapiens), P30989. NTR1-U2OS beta-arrestin-GFP spot imaging, agonist mode. activation, % at 20 µM. 0.17% of 330,000 active. AID 493036, 2011;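 active = activation at or above 40% of the spot to cytoplasm intensity ratio, with at least 20 cells analyzed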;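 note: 0% = DMSO without peptide and 100% = 100 nM NTR1 peptide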
SUMO Mot1 rescue: yeast Mot1-301 growth rescue at high temperature, primary screen, SUMOylation pathway inhibitor project, S. cerevisiae, ATP luminescence, 38.5C. S. cerevisiae Mot1-301 growth rescue; percent above DMSO median, 100 means doubled. growth rescue, % at 18.8 µM. 1% of 320,000 active. AID 2716, 2010;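 active = every valid replicate shows activation above 250% relative to neutral control wells; inactive = the rest, any valid replicate at or below 250%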;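 note: OY570 slx delta 5 strain wells were the positive control but not used for scaling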
Cardio protect: cardioprotection against H2O2-induced cell death, primary screen, uHTS, H9c2 cells, ATPLite luminescence; H9c2 cardiomyocytes, H2O2 injury protection, 2 h; protection from H2O2 cell death, % at 20 µM; 0.63% of 360,000 active; AID 588492, 2011;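 active = compounds giving at least 50% protection of heart cells from peroxide-induced death in the single-dose screen, raw or plate-pattern-corrected value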;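 note: 0% = DMSO wells with peroxide and 100% = DMSO wells without peroxide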
AHR act: AHR activators, primary screen, cell-based, luminescence, luciferase reporter, human. Aryl hydrocarbon receptor (Homo sapiens), P35869. AHR-responsive luciferase reporter cells. activation, % at 5 µM. 2.5% of 320,000 active; in the data active = activation above about 47%;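 note: 0% = vehicle wells and 100% = reference agonist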
AI-2 QS modul: Vibrio harveyi AI-2 quorum sensing modulators, primary screen, JMH597 strain, luminescence/OD600 ratio | activity change, % at 7.5 µM | 0.4% of 300,000 active | AID 2094, 2009 | Vibrio harveyi JMH597 AI-2 luminescence/OD600 ratio, 9 h; hits give low values; strain lacks LuxN and CqsS sensors; 0 = neutral-control median; in the data active = activity change below about -75%, passing the limit was not always enough;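 note: luminescence divided by OD600 gain over 9 h not by final OD600 alone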
Yeast Mot1 SUMO: growth restoration of Mot1-301 yeast on galactose, dose response, SUMO pathway inhibitor project, whole organism, S. cerevisiae, ATP luminescence, cherry-picked samples | shares compounds with SUMO Mot1 rescue | S. cerevisiae Mot1-301 galactose growth, 24 h; -100 = growth of slx-deleted rescue strain | growth activity, percent, % at 42 µM | 2,300 tested, under 10 active;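 active = Signal drops as the depositor expects, and the fitted half-maximal dose is no more than ten times the top valid tested dose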;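 note: more negative values mean stronger growth rescue toward the control strain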
AHR act confirm: AHR activators, confirmation, cell-based, luminescence, luciferase reporter, human; human cells, AHR-responsive luciferase reporter; shares compounds with AHR act; 87% of 2,300 active; AID 2845, 2010; activation, % at 9 µM; in the data active = activation above about 49%;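 note: HepG2 hepatoma cells carrying a DRE-driven firefly luciferase reporter; 0% = vehicle wells and 100% = reference agonist wells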
PXR counter: human PXR activators, counter-screen for AHR activator project, cell-based, luciferase luminescence; shares compounds with AHR act; cell-based PXR reporter; activation, % at 11.6 µM; 88% of 2,300 active; AID 434939, 2010; in the data active = activation above about 11%;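 note: human hepatoma DPX-2 cells expressing full-length human PXR; 0% = DMSO and 100% = reference agonist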
Target sequence (O75469 whole entry, looked up): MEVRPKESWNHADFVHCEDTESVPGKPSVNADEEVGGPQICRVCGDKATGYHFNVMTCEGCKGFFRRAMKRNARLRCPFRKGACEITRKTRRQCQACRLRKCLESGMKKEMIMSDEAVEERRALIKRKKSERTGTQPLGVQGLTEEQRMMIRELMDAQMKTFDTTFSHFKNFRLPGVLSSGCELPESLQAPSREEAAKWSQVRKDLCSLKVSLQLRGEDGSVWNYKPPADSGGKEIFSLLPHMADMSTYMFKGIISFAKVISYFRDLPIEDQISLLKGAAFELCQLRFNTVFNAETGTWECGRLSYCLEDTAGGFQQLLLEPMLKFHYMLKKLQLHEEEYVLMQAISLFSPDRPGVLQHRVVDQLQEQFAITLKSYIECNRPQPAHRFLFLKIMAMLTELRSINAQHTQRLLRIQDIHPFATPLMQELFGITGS
Numbers without * were called inactive; . = no result shown; + = active, no number.

SMILES | NR3A LBD binder | NTR1 ag | SUMO Mot1 rescue | Cardio protect | AHR act | AI-2 QS modul | Yeast Mot1 SUMO | others
Cc1cccc(C)c1-n1nnnc1C(c1cccc2ccccc12)N1CCC2(CC1)C(=O)NCN2c1ccccc1 (stereo not given) | . | . | . | -4 | . | . | .
C[C@]12CCC3C(CC[C@@H]4[C@H]5O[C@H]5CC[C@]34C)C1CC[C@@H]2O (stereo not given in full) | -2 | . | . | -3 | . | . | .
COc1cccc(C)c1NC1=NCCO1 | . | . | . | 0 | . | . | .
COC(=O)C1=C(c2ccc(F)cc2F)C[C@@H]2CC[C@H]1N2C(=O)NCCOc1ccc(OC)cc1 | 2 | 0 | 12 | 4 | 6 | . | .
N#CC1c2ccccc2-n2nncc2CN1S(=O)(=O)c1ccccc1 (stereo not given) | -1 | . | . | 3 | . | . | .
Cc1cc(Oc2cc(NN3CCCCC3)c([N+](=O)[O-])cc2[N+](=O)[O-])ccc1[N+](=O)[O-] | -7 | 5 | 752* | 4 | 7 | 15 | 0
CNC(=O)Oc1cccc(-c2cn3cc(Cl)ccc3n2)c1 | -1 | 4 | -33 | -30 | 96* | 19 | . | AHR act confirm=33;PXR counter=13*
Cc1ccc2cc(C=C(C#N)C#N)c(Cl)nc2c1 | -4 | 1 | 266 | -12 | 88* | 19 | . | AHR act confirm=31;PXR counter=21*
CC(N)Cc1c[nH]c2ccc(OCc3cccs3)cc12 (stereo not given) | -1 | -1 | -2 | 0 | 80* | 24 | . | AHR act confirm=51*;PXR counter=11*
COC(=O)C1=C(C)NC(C)=C(C(=O)OC)C1c1ccccc1[N+](=O)[O-] | 3 | 3 | -9 | 37 | 106* | 18 | . | AHR act confirm=14
COc1ccc2c(c1)C1(C(=O)O)CC=CCC1(C(=O)O)C2 (stereo not given) | 1 | . | . | -1 | . | . | .
COc1cc2c(cc1OC)C13CCN4CC5=CCOC6CC(=O)N2C1C6C5C3C4 (stereo not given) (tested in a mixture with another compound) | 1 | . | . | 2 | . | . | .
CC(C)(C)N1CC(C(=O)c2ccccc2)C1c1ccccc1 (stereo not given) | 0 | . | . | 1 | . | . | .
Cc1sc(-n2c(C)cc(C=C3C(=O)NC(=O)NC3=O)c2C)c(C#N)c1C | 2 | 4 | 486* | . | -8 | 23 | 0
Cc1cccc(N=Nc2ccc(N(C)C)cc2)c1 | 7 | 2 | 736* | -19 | -4 | 27 | 0
CCOP(=O)(OCC)C(NC(=O)c1cccc(C)c1)C(Cl)(Cl)Cl (stereo not given) | 0 | 0 | 971* | 1 | -2 | 17 | 0
NCCc1c(Cc2ccccc2)[nH]c2ccccc12 | 2 | -1 | -10 | 1 | 8 | 29 | .
Cc1ccc(CN2Cc3ccc(Br)cc3-n3nncc3C2)cc1 | . | . | . | 9 | . | . | .
CC(=O)OC1CCC2(C)C3CCC4(C)C(OC(C)=O)CCC4C3C(C)C2(O)C1 (stereo not given) | -1 | . | . | 2 | . | . | .
COC(=O)C12CCc3c(ccc4cc(OC)ccc34)C1=CC(=O)C2 (stereo not given) | 3 | . | . | -1 | . | . | .
CCOP(=O)(OCC)C(NC(=O)c1cccc([N+](=O)[O-])c1)C(Cl)(Cl)Cl (stereo not given) | 0 | 0 | 710* | 3 | 2 | -1 | 0
C[C@]12CC[C@@H](O)CC1=CCC1C2CC[C@@]2(C)C1C[C@@H](F)[C@H]2O (stereo not given in full) | 0 | . | . | 3 | . | . | .
CCOC(=O)c1c(C)n(CCOC)c2ccc(O)cc12 | 0 | 1 | -4 | 20 | 92* | -6 | . | AHR act confirm=80*;PXR counter=19*
COc1ccc2c(c1)NP(=S)(c1ccccc1)N2C (stereo not given) | 3 | . | . | -8 | . | . | .
Cc1c(CCN)ccc2c1[nH]c1ccccc12 | -10 | 0 | -4 | 8 | 92* | 17 | . | AHR act confirm=29;PXR counter=13*
SMILES | NR3A LBD binder | NTR1 ag | SUMO Mot1 rescue | Cardio protect | AHR act | AI-2 QS modul | Yeast Mot1 SUMO | others
CCOP(=O)(NC(C)C)Oc1ccc(SC)c(C)c1 (stereo not given) | 2 | . | . | 0 | . | . | .
O=c1[nH]c(=O)n(Cc2ccc(F)cc2)c(O)c1C=NCc1cccnc1 | -6 | 2 | 3 | 16 | 3 | 35 | .
CC(=O)N1CC(=O)Nc2ccc(Cl)cc2C1c1ccccc1 (stereo not given) | 2 | 0 | + | -2 | 1 | 19 | 1
COc1ccc(CC2=NCCc3cc(OC)c(OC)cc32)cc1OC | . | . | . | -15 | . | . | .
O=c1[nH]c(O)c(N=Nc2cc([N+](=O)[O-])ccc2O)c(=O)[nH]1 | 1 | . | 649* | 10 | 2 | 3 | 0
CN(C=O)CP(=O)(O)CN(C)C=O | 1 | 0 | 570* | 10 | 0 | 0 | 0
Cc1ccc2nc3c(cc2c1)CC1(C(=O)N(C)C(=O)N(C)C1=O)C1CCCCN31 (stereo not given) | 2 | 2 | -14 | -7 | 85* | 12 | . | AHR act confirm=78*;PXR counter=72*
COCCOC(=O)c1c(N)n(Cc2ccco2)c2nc3ccccc3nc12 | -2 | -1 | -9 | 8 | 82* | -3 | . | AHR act confirm=36;PXR counter=91*
O=C1CCC2(O)C3Cc4ccc(O)c5c4C2(CCN3Cc2ccoc2)C1O5 (stereo not given) | . | . | . | 9 | . | . | .
O=C1NC(=O)C(=Cc2ccc(N3CCOCC3)cc2)C(=O)N1 | 0 | -1 | 505* | 3 | 0 | 35 | 0
O=S(=O)(O)C(=Cc1ccccc1)c1ccccc1 (tested in a mixture with another compound) | 1 | . | . | -2 | . | . | .

Screening results deposited in PubChem by several laboratories.
